From PubChem BioAssay (NCI) come the findings set out here.

The panel holds about 83,000 compounds, 20% with a hit somewhere; the sample as a whole holds those more often.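 Results are percent growth after 48 hours of single-concentration exposure. 100 means growth as in untreated cells, lower positive values show inhibition; negative values down to -100 show cell death.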 Unmarked numbers belong to inactive results. Calls of active or inactive are those of the source. How the source made its calls: active means growth percent below 10; inactive means the rest.

Common to all, as to assay: NCI-60 one-dose screen, 48 h (100 = growth as untreated, 0 = no growth, -100 = all killed)
Common to all, as to conditions: 10 µM unless noted

In test [1] the test system is NCI-H23 lung.
Test [2] has as its system NCI-H226 lung.
Test [3] has as its system NCI-H322M lung.
In test [4] the test system is HOP-62 NSCLC.
For test [5], the system named is NCI-H460 lung.
The test system of test [6] is HOP-92 NSCLC.
The subject of test [7] is NCI-H522 lung.
Test [8] relates to A549/ATCC NSCLC.
Test [9] has as its system 786-0 renal.
In test [10] the test system is COLO 205 colon.

As to `Cc1ccc(-c2nc(N3CCN(CC(=O)Nc4ccc(Cl)cc4)CC3)c3ccccc3n2)cc1`, the growth is 94% in test [1]; 92.9% in [2]; 91.1% in test [3]; 103% in test [4]; 98.4% in [5]; 114% in [6]. Also, the growth is 83.6% in [7], 77.4% in test [8], 92.1% in test [9] and 102% in test [10].
In the case of `N#Cc1cccc(NC(=O)c2cc(-c3ccc(F)cc3F)ccc2O)c1`, the growth in test [1] is 1.56% (active); in test [2], 3.58% (active); in test [3], 1.78% (active); in test [4], 23%; in test [5], 6.49% (active); in test [6], -24.2% (active). Besides, the growth in test [7] was -3.38% (active); in test [8], 27.3%; in test [9], 31.1%; in test [10], 107%.
Turning to `COc1ccc(OC)c(/C=C2\Oc3cc(OCCN4CCC(Cc5ccccc5)CC4)ccc3C2=O)c1`, the growth in test [1] was 88.1%; in test [2], 91%; in test [3] it was 94%; in test [4] it was 94.4%; in test [5] it was 82.2%; in test [6], 55.2%. Moreover, the growth was 86.6% in test [7], 92% in [8], 77.6% in [9] and 25.3% in [10].
As to `COc1cccc(-c2nc(-c3ccc(NC(=O)c4ccccc4)cc3)[nH]c2-c2ccnc(Br)c2)c1`, the growth in test [1] is 27.9%; in test [2], 47%; in [3], 41.2%; in test [4] it was 4.28% (active); in test [5], 19.1%; in test [6], 50.2%. Further, the growth in [7] is 16.2%; in test [8], 39.3%; in test [9], -10.4% (active); in test [10], 16.7%.
Regarding `O=C(S)CNC(=O)c1ccccc1`, the growth in test [1] was 94.3%; in test [2] it was 101%; in test [3], 95.1%; in test [4] it was 92.7%; in [5], 105%; in test [6], 74.7%. Moreover, the growth in test [7] was 86.4%; in [8], 99.8%; in test [9] it was 98.1%; in [10], 107%.
For the compound `COC(=O)CCC/C=C\C[C@H]1C=CC(=O)/C1=C/C[C@@H](O)CCc1cccc(C(F)(F)F)c1`, the growth in test [1] was -13.7% (active); in test [2], -48.4% (active); in test [3], -14.3% (active); in test [4] it was -47.3% (active); in test [5], -41.8% (active); in test [6], -37.1% (active). Besides, the growth was -75.1% (active) in [7], -24.2% (active) in test [8], -61.1% (active) in test [9] and -49.3% (active) in [10].
Turning to `Cc1ccc(C(=O)N/N=C/c2cccc([N+](=O)[O-])c2)cn1`, the growth in [1] is 101%; in test [2], 90%; in test [3], 97.1%; in test [4] it was 98.7%; in [5], 106%; in test [6] it was 91.4%. For the same compound, the growth in test [7] was 84.8%; in test [8], 92.1%; in [9] it was 31.4%; in test [10], 112%.
For `CC(C)n1cnc2c(Nc3cccc(Cl)c3)nc(N[C@H]3CCCC[C@@H]3N)nc21`, the growth is 61.7% in [1]; 68.6% in test [2]; 66.4% in test [3]; 42.8% in [4]; 45.7% in test [5]; 26.8% in [6]. Moreover, the growth in test [7] was 38.7%; in test [8], 55.7%; in [9] it was 45.7%; in [10], 26.4%.
As for `Cc1cc2nc3cc(C)c(N)cc3[n+](-c3ccccc3)c2cc1N`, the growth in [1] was 39.8%; in test [2], 71.2%; in [3], 93.8%; in test [4] it was 52.7%; in test [5], 65.6%; in [6], 41.5%. Also, the growth is 38.4% in test [7], 75.1% in [8], 58.6% in [9] and 61.1% in test [10].
As for `CCOC(=O)c1cn2ncnc(Oc3ccc(NC(=O)NCCN4CCN(C)CC4)c(Cl)c3)c2c1C`, the growth was 67.8% in [1]; 82.3% in [2]; 93% in test [3]; 87.9% in test [4]; 99.4% in test [5]; 31.6% in test [6]. In addition, the growth in [7] is 66.6%; in [8] it was 88.6%; in test [9], 81.8%; in test [10], 76.8%.
On to `NC[C@@H]1O[C@H](O[C@@H]2[C@@H](CO)OC(O[C@@H]3[C@@H](O)[C@H](N)C[C@H](N)[C@H]3OC3O[C@H](CN)[C@@H](O)[C@H](O)[C@H]3N)[C@@H]2O)[C@H](N)[C@@H](O)[C@@H]1O` (stereo not given in full), for which the growth in test [1] is 100%; in [2] it was 109%; in test [3], 120%; in test [4], 115%; in [5], 105%; in test [6], 125%. Besides, the growth in test [7] was 111%; in test [8] it was 105%; in [9] it was 101%; in [10] it was 115%.
For the compound `NCCCNc1nc2ccc(Cl)cc2c2c(=O)c3cc(F)ccc3sc12`, the growth is 82.9% in test [1]; 91.9% in test [2]; 74.9% in [3]; 81.9% in test [4]; -68.8% (active) in test [5]; 30.3% in test [6]. Also, the growth in test [7] was 62.4%; in test [8], 58.2%; in test [9], 72.7%; in test [10], 31.9%.
`NC1CCN(c2nc(Nc3cccc(C(F)(F)F)c3)c3c(=O)[nH]ccc3n2)CC1`: the growth was -58.9% (active) in test [1]; -62.5% (active) in test [2]; -12.7% (active) in test [3]; -58.8% (active) in [4]; -59.1% (active) in [5]; -61.5% (active) in test [6]. Also, the growth in [7] was -85.3% (active); in test [8] it was -52.2% (active); in [9] it was -97.7% (active); in test [10] it was -61.1% (active).
For the compound `CCCCCCn1c(-c2ccc(C(=O)O/N=C(\N)c3ccc(OC)cc3)cc2)nc(-c2ccccc2)c1-c1ccccc1`, the growth in [1] was -63.9% (active); in test [2] it was 62.6%; in test [3], 69.4%; in test [4] it was 26.4%; in test [5], -10.3% (active); in test [6] it was -63% (active). Moreover, the growth was -59% (active) in test [7], -33.9% (active) in test [8], -66.8% (active) in [9] and -14% (active) in test [10].
With `O=C(CSc1nc2ccccc2[nH]1)Nc1cccc(Cl)c1`, the growth was 98.4% in test [1]; 101% in [2]; 96.3% in test [3]; 94.9% in [4]; 103% in test [5]; 90.6% in [6]. Also, the growth is 89% in [7], 111% in test [8], 101% in [9] and 108% in test [10].
Regarding `NC(=O)Nc1ccc2ncnc(Nc3ccc(Cl)cc3)c2c1`, the growth in test [1] was 100%; in test [2], 99.8%; in test [3], 18%; in test [4] it was 86.2%; in test [5], 87.9%; in test [6], 74.2%. Also, the growth in [7] is 66.2%; in test [8], 72.5%; in [9], 85.9%; in test [10] it was 101%.
`NCCNc1nc2ccccc2c2c(=O)c3cc(F)ccc3sc12`: the growth in test [1] was 84.9%; in test [2] it was 96%; in test [3], 72.6%; in test [4] it was 76.5%; in [5], 12.2%; in [6] it was 59.1%. The growth is 79.4% in test [7], 66.1% in [8], 73.5% in test [9] and -1% (active) in test [10].
With `CC/C=C\C[C@@H]1C/C=C2/C(=O)C=C[C@H]2C/C=C\CCCC(=O)O1`, the growth in test [1] was -32.1% (active); in [2], -20% (active); in [3], -54.5% (active); in test [4], -14% (active); in test [5], -48.6% (active); in test [6], -25.8% (active). In addition, the growth is -83.4% (active) in test [7], -26.7% (active) in test [8], -88.4% (active) in test [9] and -64.2% (active) in [10].
As for `CCOC(=O)c1nc(Nc2ccc(C(C)=O)cc2)sc1C`, the growth is 94.1% in [1]; 98.8% in test [2]; 96.2% in [3]; 105% in [4]; 105% in test [5]; 108% in [6]. Besides, the growth in test [7] is 87.2%; in test [8] it was 94.3%; in test [9] it was 96.5%; in [10], 106%.
For the compound `C/C(=C\C(=O)c1ccc(Cl)cc1)c1ccc(Cl)cc1`, the growth in [1] is 83.9%; in test [2] it was 90.9%; in test [3] it was 84.9%; in [4], 88.1%; in test [5] it was 100%; in test [6] it was 72.8%. In addition, the growth in test [7] is 87.8%; in [8] it was 95.2%; in [9] it was 108%; in test [10] it was 97.5%.
For `O=C(N/N=C/[C@H](O)[C@H](O)[C@H](O)CO)c1ccc(NC(=O)c2cccnc2)cc1`, the growth in test [1] was 101%; in test [2], 105%; in test [3], 105%; in test [4], 97.5%; in test [5] it was 104%; in [6], 103%. Also, the growth in test [7] was 92.7%; in test [8], 99.8%; in test [9] it was 105%; in [10], 112%.
For `COc1ccc(/C=C/c2c(C(=O)/C=C/c3ccc(Cl)cc3)c(C)nc3ccccc23)cc1`, the growth in test [1] was 35.8%; in [2], 12.4%; in test [3] it was 68.6%; in [4] it was 22.7%; in [5], 0.257% (active); in test [6] it was 70.2%. The growth is 23.6% in [7], 84.1% in test [8], 14.3% in [9] and 58.4% in [10].
Consider `Nc1nc2ccccc2c2c(=O)c3cc(F)ccc3sc12`, for which the growth in test [1] is 87.3%; in test [2], 94.5%; in test [3], 99.2%; in test [4] it was 108%; in test [5], 103%; in test [6] it was 80.8%. Further, the growth in test [7] was 98.1%; in [8], 104%; in test [9], 97.4%; in test [10], 110%.
`Cc1nn(-c2ccccc2)c2c1N=c1s/c(=C\c3ccc(C(F)(F)F)cc3)c(=O)n1CN2`: the growth in test [1] was 51.1%; in test [2], 61%; in [3] it was 75.7%; in [4], 87.7%; in test [5] it was 53.8%; in [6], 56.4%. Moreover, the growth in test [7] was 40.5%; in [8], 5.73% (active); in test [9] it was 73.2%; in [10], 85.6%.
Consider `CCCCn1c(=O)c(-c2cc(-c3ccc(Cl)cc3)nc(-c3ccc(Cl)cc3)c2)cc2cc(C)ccc21`, for which the growth was 101% in test [1]; 105% in test [2]; 95.5% in test [3]; 102% in test [4]; 106% in test [5]; 103% in test [6]. Further, the growth is 94.9% in test [7], 98.2% in [8], 102% in test [9] and 111% in test [10].
